{"source": "the supplement of paper PMC13094657", "note": "Where a name gives a salt, the structure may show the parent alone. ± gives the standard deviation of the averaged measurements.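 For cell viability relative to vehicle unstimulated control in this document: viability of the cells left after supernatant collection, read with Deep Blue dye added for 4 h, as absorbance at 570 nm minus 600 nm.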"}
{"test_system": "MDA-MB-231", "test": "cell viability relative to vehicle unstimulated control (fraction); higher = more viable cells", "settings": "pre-treatment time: 18 h then 24 h IFNg/TNF"}
{"smiles": "C=C(C)C(=O)O[C@H]1[C@@H]2[C@H](C)C(=O)O[C@@H]2C[C@@H](C)[C@@H]2C=CC(=O)[C@]21C", "note": "[Arnicolide D] (compound dose: 10 uM)", "cell viability": "0.784 ± 0.08"}
{"smiles": "C/C=C(/C)C(=O)O[C@H]1C(C)=C[C@]23C(=O)[C@@H](C=C(C)[C@@H](O)[C@]12O)[C@H]1[C@@H](C[C@H]3C)C1(C)C", "note": "[20-Deoxyingenol 3-angelate] (compound dose: 10 uM)", "cell viability": "1.04 ± 0.05"}
{"smiles": "C=C1[C@@H]2CC[C@H]3[C@]4(C)C[C@H](O[C@@H]5O[C@H](CO)[C@@H](OS(=O)(=O)O)[C@H](OS(=O)(=O)O)[C@H]5OC(=O)CC(C)C)CC(C(=O)O)(C(=O)O)[C@H]4CC[C@]3(C2)[C@H]1O", "note": "[Carboxyatractyloside (dipotassium)] (compound dose: 10 uM)", "cell viability": "1.03 ± 0.071"}
{"smiles": "CN1[C@@H]2C[C@@H](OC(=O)[C@H](CO)c3ccccc3)C[C@H]1[C@@H]1O[C@@H]12", "note": "[Scopolamine hydrobromide] (compound dose: 10 uM)", "cell viability": "0.983 ± 0.025"}
{"smiles": "CC1=C[C@]23C(=O)[C@@H](C=C(CO)[C@@H](O)[C@]2(O)[C@H]1O)[C@H]1[C@@H](C[C@H]3C)C1(C)C", "note": "[Ingenol] (compound dose: 10 uM)", "cell viability": "0.906 ± 0.051"}
{"smiles": "CC(C)=CCC[C@](C)(O)[C@H]1CC[C@]2(C)[C@@H]1[C@H](O)C[C@@H]1[C@@]3(C)CC[C@H](O[C@@H]4O[C@H](CO)[C@@H](O)[C@H](O)[C@H]4O)C(C)(C)[C@@H]3CC[C@]12C", "note": "[Ginsenoside Rh2] (compound dose: 10 uM)", "cell viability": "0.908 ± 0.049"}
{"smiles": "C/C=C(\\C)C(=O)N[C@@H](c1ccccc1)[C@@H](O)C(=O)O[C@H]1C[C@@]2(O)[C@@H](OC(=O)c3ccccc3)[C@@H]3[C@]4(OC(C)=O)CO[C@@H]4C[C@H](O)[C@@]3(C)C(=O)[C@H](OC(C)=O)C(=C1C)C2(C)C", "note": "[Cephalomannine] (compound dose: 10 uM)", "cell viability": "0.738 ± 0.071"}
{"smiles": "C=C(CO)C(=O)O[C@H]1CC(=C)[C@@H]2C[C@H](O)C(=C)[C@@H]2[C@H]2OC(=O)C(=C)[C@@H]21", "note": "[Cynaropicrin] (compound dose: 10 uM)", "cell viability": "0.69 ± 0.16"}
{"test_system": "MDA-MB-231", "test": "kynurenine production, fold change vs DMSO IFNg/TNF control; higher = more kynurenine produced (less inhibition)", "settings": "pre-treatment time: 18 h then 24 h IFNg/TNF", "in_short": "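Fold change over cytokine-stimulated vehicle wells on the same plate is the measure used for kynurenine production, averaged across duplicate plates in the first screening round. MDA-MB-231 cells, seeded 24 h beforehand at 7 × 10^4/well in 96-well plates, were pre-treated 18 h with each natural product in 0.1% DMSO and stimulated 24 h at 37°C with IFNγ (1 U/ml) and TNF (6.25 ng/ml). Supernatants were read at 492 nm following trichloroacetic acid and p-dimethylaminobenzaldehyde treatment, against 0–100 μM standards.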"}
{"smiles": "CC1=C[C@H]2[C@@]3(O)[C@H](C)[C@@H](O)[C@]4(O)[C@H]([C@@H]3C=C(CO)C[C@]2(O)C1=O)C4(C)C", "note": "[Phorbol] (compound dose: 10 uM)", "kynurenine production": "0.894 ± 0.041"}
{"smiles": "CC(=O)OC(C)(C)/C=C/C(=O)[C@](C)(O)[C@H]1[C@H](O)C[C@@]2(C)[C@@H]3CC=C4[C@H](C[C@H](O)C(=O)C4(C)C)[C@]3(C)C(=O)C[C@]12C", "note": "[Cucurbitacin B] (compound dose: 10 uM)", "kynurenine production": "0.189 ± 0.096"}
{"smiles": "CN[C@H]1CCc2cc(OC)c(OC)c(OC)c2-c2ccc(OC)c(=O)cc21", "note": "[Demecolcine (colcemid)] (compound dose: 10 uM)", "kynurenine production": "0.486 ± 0.099"}
{"smiles": "CC1=C[C@]23C(=O)[C@@H](C=C(COC(=O)c4ccccc4)[C@@H](O)[C@]2(O)[C@H]1OC(=O)c1ccccc1)[C@H]1[C@@H](C[C@H]3C)C1(C)C", "note": "[Ingenol 3,20-dibenzoate] (compound dose: 10 uM)", "kynurenine production": "0.6413 ± 0.0018"}
{"smiles": "CC(C)(C)[C@]1(O)CC2OC(=O)CC23C(=O)OC2OC(=O)[C@H](O)C231", "note": "(stereo not given in full) [Bilobalide] (compound dose: 10 uM)", "kynurenine production": "0.774 ± 0.031"}
{"smiles": "CO[C@H]1CCN2[C@@H]3C=CC4=CC(=O)O[C@]4(C3)[C@@H]2C1", "note": "[Securitinine] (compound dose: 10 uM)", "kynurenine production": "0.734 ± 0.084"}
{"smiles": "C[C@@H]1C(=O)O[C@H]2[C@H](O)[C@@]34O[C@@H]5OC(=O)[C@H](O)[C@@]56[C@H](C(C)(C)C)[C@H](O)C(OC3=O)[C@]64[C@@]12O", "note": "(stereo not given in full) [Ginkgolide C] (compound dose: 10 uM)", "kynurenine production": "0.947 ± 0.088"}
{"smiles": "COc1cc2c3c(c1OC)-c1ccccc1C[C@H]3N(C)CC2", "note": "[Nuciferine] (compound dose: 10 uM)", "kynurenine production": "1.1 ± 0.08"}
{"smiles": "O=C([O-])c1ccc[n+]([C@@H]2O[C@H](CO)[C@@H](O)[C@H]2O)c1", "note": "[Nicotinic acid riboside] (compound dose: 10 uM)", "kynurenine production": "0.364 ± 0.35"}
{"smiles": "CN1[C@@H]2CC[C@H]1C[C@@H](OC(=O)C(CO)c1ccccc1)C2", "note": "(stereo not given in full) [Atropine sulfate] (compound dose: 10 uM)", "kynurenine production": "0.795 ± 0.044"}
{"smiles": "CC(=O)O[C@H]1C[C@H](O[C@H]2[C@@H](O)C[C@H](O[C@H]3[C@@H](O)C[C@H](O[C@H]4CC[C@@]5(C)[C@H](CC[C@@H]6[C@@H]5C[C@@H](O)[C@]5(C)[C@@H](C7=CC(=O)OC7)CC[C@]65O)C4)O[C@@H]3C)O[C@@H]2C)O[C@H](C)[C@H]1O[C@@H]1O[C@H](CO)[C@@H](O)[C@H](O)[C@H]1O", "note": "[Lanatoside C] (compound dose: 10 uM)", "kynurenine production": "0.149 ± 0.015"}
{"smiles": "C=C1[C@H](OC(=O)c2ccccc2)C[C@H]2[C@@H](/C=C(\\C)C(=O)[C@@]3(OC(C)=O)C[C@H](C)[C@H](OC(=O)c4ccccc4)[C@@H]3[C@H]1OC(C)=O)C2(C)C", "note": "[Euphorbia Factor L2] (compound dose: 10 uM)", "kynurenine production": "0.5 ± 0.15"}
{"smiles": "COc1cc([C@@H]2c3cc4c(cc3C[C@H]3COC(=O)[C@@H]32)OCO4)cc(OC)c1OC", "note": "[4-deoxypodophyllotoxin] (compound dose: 10 uM)", "kynurenine production": "0.623 ± 0.19"}
{"smiles": "CC(=O)O[C@@H]1[C@H]2[C@@H](OC(=O)Cc3ccccc3)[C@@H](C)C[C@]2(OC(C)=O)C(=O)/C(C)=C/[C@@H]2[C@H](CC[C@]13CO3)C2(C)C", "note": "[Euphorbia factor L1] (compound dose: 10 uM)", "kynurenine production": "1.07 ± 0.11"}
{"smiles": "COc1ccc2c(c1O)-c1c(O)c(OC)cc3c1[C@H](C2)N(C)CC3", "note": "[Corytuberine] (compound dose: 10 uM)", "kynurenine production": "0.889 ± 0.11"}
{"smiles": "CCCCCCCCCCCCCC(=O)O[C@@H]1[C@@H](C)[C@@]2(O)[C@@H](C=C(CO)C[C@]3(O)C(=O)C(C)=C[C@@H]23)[C@@H]2C(C)(C)[C@]12OC(C)=O", "note": "[Phorbol 12-Myristate 13-Acetate] (compound dose: 10 uM)", "kynurenine production": "1.01 ± 0.21"}
{"smiles": "COc1cc2c(cc1OC)-c1c(OC)c(OC)cc3c1[C@H](C2)N(C)CC3", "note": "[(S)-Glaucine (commercial standard)]", "kynurenine production": "0.852 ± 0.067"}
{"smiles": "C[C@@]12C[C@@H](c3ccoc3)OC(=O)[C@@H]1CC[C@]1(C)[C@H]2[C@@H]2C=C[C@@]1(O)C(=O)O2", "note": "[Columbin] (compound dose: 10 uM)", "kynurenine production": "0.882 ± 0.2"}
{"smiles": "C=C1CC[C@H]2[C@@H](/C=C(\\C)C(=O)[C@@]3(OC(C)=O)C[C@H](C)[C@H](OC(=O)Cc4ccccc4)[C@@H]3[C@H]1OC(C)=O)C2(C)C", "note": "[Deoxy euphorbia factor L1] (compound dose: 10 uM)", "kynurenine production": "0.9513 ± 0.0042"}
{"smiles": "C=C(C)C(=O)O[C@H]1[C@@H]2[C@H](C)C(=O)O[C@@H]2C[C@@H](C)[C@@H]2C=CC(=O)[C@]21C", "note": "[Arnicolide D] (compound dose: 10 uM)", "kynurenine production": "0.153 ± 0.067"}
{"smiles": "C/C=C(/C)C(=O)O[C@H]1C(C)=C[C@]23C(=O)[C@@H](C=C(C)[C@@H](O)[C@]12O)[C@H]1[C@@H](C[C@H]3C)C1(C)C", "note": "[20-Deoxyingenol 3-angelate] (compound dose: 10 uM)", "kynurenine production": "0.8582 ± 0.0053"}
{"smiles": "C=C1[C@@H]2CC[C@H]3[C@]4(C)C[C@H](O[C@@H]5O[C@H](CO)[C@@H](OS(=O)(=O)O)[C@H](OS(=O)(=O)O)[C@H]5OC(=O)CC(C)C)CC(C(=O)O)(C(=O)O)[C@H]4CC[C@]3(C2)[C@H]1O", "note": "[Carboxyatractyloside (dipotassium)] (compound dose: 10 uM)", "kynurenine production": "0.825 ± 0.43"}
{"smiles": "CN1[C@@H]2C[C@@H](OC(=O)[C@H](CO)c3ccccc3)C[C@H]1[C@@H]1O[C@@H]12", "note": "[Scopolamine hydrobromide] (compound dose: 10 uM)", "kynurenine production": "0.811 ± 0.067"}
{"smiles": "CC1=C[C@]23C(=O)[C@@H](C=C(CO)[C@@H](O)[C@]2(O)[C@H]1O)[C@H]1[C@@H](C[C@H]3C)C1(C)C", "note": "[Ingenol] (compound dose: 10 uM)", "kynurenine production": "0.846 ± 0.12"}
{"smiles": "CC(C)=CCC[C@](C)(O)[C@H]1CC[C@]2(C)[C@@H]1[C@H](O)C[C@@H]1[C@@]3(C)CC[C@H](O[C@@H]4O[C@H](CO)[C@@H](O)[C@H](O)[C@H]4O)C(C)(C)[C@@H]3CC[C@]12C", "note": "[Ginsenoside Rh2] (compound dose: 10 uM)", "kynurenine production": "0.84 ± 0.19"}
{"smiles": "C/C=C(\\C)C(=O)N[C@@H](c1ccccc1)[C@@H](O)C(=O)O[C@H]1C[C@@]2(O)[C@@H](OC(=O)c3ccccc3)[C@@H]3[C@]4(OC(C)=O)CO[C@@H]4C[C@H](O)[C@@]3(C)C(=O)[C@H](OC(C)=O)C(=C1C)C2(C)C", "note": "[Cephalomannine] (compound dose: 10 uM)", "kynurenine production": "0.267 ± 0.06"}
{"smiles": "C=C(CO)C(=O)O[C@H]1CC(=C)[C@@H]2C[C@H](O)C(=C)[C@@H]2[C@H]2OC(=O)C(=C)[C@@H]21", "note": "[Cynaropicrin] (compound dose: 10 uM)", "kynurenine production": "0.0672 ± 0.056"}
